From PubChem BioAssay (NCATS) come the findings set out here.

Assay [1] in a line: qHTS assay for small molecule disruptors of the mitochondrial membrane potential - 1 hr assay (AID 651754; calls by dose curve; note: % is set by controls: 0 for no effect and ±100 for the full control effect; nearly all actives have a fitted effect of over 35% in size). In a few lines:
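Steps: seed HepG2 cells and let attach overnight; pin-transfer compound or vehicle; incubate 1 hr at 37C; add Mito-MPS dye for 30 min; read two-channel fluorescence for monomer and aggregate forms.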

Assay [2] deals with Tumor necrosis factor (Homo sapiens) (UniProt P01375). As to the kind of experiment: qHTS assay to identify small molecules that stimulate Tumor Necrosis Factor-alpha (TNF-alpha) secretion (AID 651757; active = well fitted curve in the direction sought with a large enough effect in the signal ratio; the % refers to the signal ratio; note: 0% is about no effect). In a few lines: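 Secreted TNF-alpha from compound-treated THP-1 cells (17 hrs, 37 C) was quantified with a homogeneous time-resolved fluorescence antibody assay.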
A short description of assay [3]: qHTS assay for environmental chemicals that activate the Aryl hydrocarbon Receptor (AhR) signaling pathway (AID 651777). Note: % of control where 0% means no effect; nearly all actives have a fitted effect of over 15% in size. As to conditions: 1A2-DRE human hepatoma cells, luciferase, 24 h; activation: hits give high values. In a few lines: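 Following a 24 hr incubation with test chemicals at 37 C and 5% CO2, 1A2-DRE human hepatoma cells received One-Glo reagent; after 30 min at room temperature, luciferase output reflected CYP1A2 induction via AhR.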

In assay [4] the target is Peroxisome proliferator-activated receptor alpha (Homo sapiens) (UniProt Q07869). As to the kind of experiment: qHTS assay for small molecule agonists of the peroxisome proliferator-activated receptor alpha (PPARalpha) signaling pathway (AID 651778). Note: % of control where 0% means no effect. As to conditions: PathHunter PPARalpha complementation, chemiluminescence, 6 h; hits give high values. In a few lines:
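Chemiluminescence from complemented enzyme reported PPARalpha activation in cells after 6 hr of compound treatment at 37 C. The detection reagent was incubated for 60 min at room temperature, and compounds were scored as agonists.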

Assay [5] addresses Nuclear receptor ROR-gamma (Homo sapiens) (UniProt P51449). As to the kind of experiment: qHTS assay for small molecule antagonists of the retinoid-related orphan receptor gamma (ROR-gamma) signaling pathway (AID 651802). Note: series mostly up to about 92 µM; % is set by controls: 0 for no effect and ±100 for the full control effect; nearly all actives have a fitted effect of over 60% in size. In a few lines:
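Antagonism is scored as a fall in luminescence from a RORE-luciferase reporter in CHO cells expressing ROR under a TET-inducible promoter, measured 16hr after doxycycline induction in the presence of compound.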

Assay [6] can be described thus: qHTS assay for small molecule agonists of the antioxidant response element (ARE) signaling pathway measured by Nrf2-dependant transcriptional activity (AID 720636; active = well fitted curve in the direction sought with a large enough effect in the repeat runs; an effect the other way counts as inactive or inconclusive;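 note: HepG2 cells with an ARE-driven luciferase reporter; % of control where 0% means no effect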). In a few lines:
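ONE-Glo luminescence, read 30 min after reagent addition at room temperature, reflected ARE reporter activity in HepG2 cells that had been incubated with compound for 16 hr at 37 C in 1% dialyzed FBS.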

Assay [7] in a line: qHTS assay for small molecule antagonists of the retinoid-related orphan receptor gamma (ROR-gamma) signaling pathway - cell viability counter screen (AID 720652; active = well fitted curve in the direction sought with a large enough effect in the repeat runs; an effect the other way counts as inactive or inconclusive;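 note: series mostly up to about 92 µM; compound exposure lasted 16 hr before ATP read; % is set by controls: 0 for no effect and ±100 for the full control effect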). In a few lines: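 Cytotoxicity is quantified via intracellular ATP (CellTiter-Glo luminescence) in doxycycline-induced CHO ROR response element-luciferase reporter cells treated with compound for 16 hr at 37 C, 5% CO2.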

The nature of assay [8]: qHTS assay for small molecule agonists of the antioxidant response element (ARE) signaling pathway measured by Nrf2-dependant transcriptional activity - cell viability counter screen (AID 720653; active = well fitted curve in the direction sought with a large enough effect in the repeat runs; an effect the other way counts as inactive or inconclusive; note: % is set by controls: 0 for no effect and ±100 for the full control effect). To be noted: ARE-bla HepG2 viability, CellTiter-Glo ATP luminescence, 16 h; hits give low values. In a few lines: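 Cytotoxicity counter screen: intracellular ATP quantified by CellTiter-Glo luminescence in the same ARE-bla HepG2 plates, after 16 h compound exposure and a 2 h beta-lactamase substrate step.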

Assay [9] can be described thus: qHTS assay for cell viability of HEK293 cells (AID 743288). Note: % is set by controls: 0 for no effect and ±100 for the full control effect; nearly all actives have a fitted effect of over 50% in size. As to conditions: ATP luminescence (CellTiter-Glo), 18 h; max response: hits give low values. In a few lines: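 Parental HEK293 cells, 2,000 per well, preincubated at least 5 h at 37 C, then exposed to compounds in DMSO for 18 h at 37 C. Viability by CellTiter-Glo ATP luminescence after 30 min at room temperature.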

Assay [10] in a line: qHTS assay for cell viability of the p53RE-bla HCT-116 cell line (AID 743292). Note: % is set by controls: 0 for no effect and ±100 for the full control effect; nearly all actives have a fitted effect of over 55% in size. In a few lines:
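After plating at 4,000 cells per well and a 5 h rest at 37 C, HCT-116 cells carrying p53RE-bla received test chemicals in DMSO. Sixteen hours later at 37 C, CellTiter-Glo was added and luminescence recorded following 30 min at room temperature.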

The target of assay [11] is Nuclear receptor subfamily 1 group I member 3 (Homo sapiens) (UniProt Q14994). As to the kind of experiment: Primary qHTS for antagonist of constitutive androstane receptor (CAR) against the NCATS DSHEA and TCM libraries (AID 1794836).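 Note: HepG2 cells stably expressing hCAR with CYP2B6 luciferase reporter stimulated by CITCO; series mostly up to about 40 µM.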 In a few lines: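 Antagonist mode: CAR reporter luminescence (ONE-Glo) in HepG2-CYP2B6-hCAR cells stimulated with 48 uM CITCO (final) over 24 h at 37 C, compounds titrated; viability read first by CellTiter-Fluor fluorescence.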

Assay [12] can be described thus: Viability counterscreen for antagonist of constitutive androstane receptor (CAR) against the NCATS DSHEA and TCM libraries (AID 1794837).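 Note: compound exposure lasted 24 h before viability reading; 0% is about no effect.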 In a few lines:
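HepG2-CYP2B6-hCAR cells, 2,500/well, were exposed 24 hr at 37C to substances together with 48 uM CITCO (final). Viability was read as CellTiter-Fluor fluorescence (Ex/Em 405/540 nm) after 1 hr.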

Assay [13] can be described thus: HepG2 viability counterscreen (readout 2: ATP content) against the NCATS DSHEA and TCM libraries (AID 1794840). Note: 0% is about no effect. In a few lines: (§1)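 HepG2 cells, 1,000/well, attached ~4 h, then exposed ~24 h at 37C to substances. Protease activity read by fluorescence of 25 uM GF-AFC (Ex/Em 380/510 nm) after 30 min; ATP then by CellTiter-Glo luminescence.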
Assay [14] in a line: HepG2 viability counterscreen (readout 1: protease activity) against the NCATS DSHEA and TCM libraries (AID 1794841).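 Note: cells exposed to compounds for about 24 h before the protease read; 0% is about no effect.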 In a few lines:
as §1

Assay [15] deals with Cytochrome P450 3A4 (Homo sapiens) (UniProt P08684). As to the kind of experiment: qHTS for inhibitors of CYP3A4 against the NCATS DSHEA and TCM libraries (AID 1919971).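 Note: % is set by controls: 0 for no effect and ±100 for the full control effect; inhibition lowers luminescence from luciferin made by CYP3A4.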 In a few lines:
(§2)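 Light output from converted D-luciferin reports remaining CYP activity. Compounds preincubate with enzyme and substrate for 15 min; NADPH regeneration (1x final) runs the reaction for 30-45 min.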

The target in assay [16] is Cytochrome P450 2D6 (Homo sapiens) (UniProt P10635). As to the kind of experiment: qHTS for inhibitors of CYP2D6 against the NCATS DSHEA and TCM libraries (AID 1919972). Note: % is set by controls: 0 for no effect and ±100 for the full control effect. In a few lines:
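Steps: enzyme plus luciferin substrate dispensed; test substances pinned; 15 min RT; 1x NADPH regenerating solution added, 30–45 min RT protected from light; detection reagent, 30 min RT; luminescence measured. Minus-enzyme wells as background.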

Assay [17] deals with Cytochrome P450 2C9 (Homo sapiens) (UniProt P11712). As to the kind of experiment: qHTS for inhibitors of CYP2C9 against the NCATS DSHEA and TCM libraries (AID 1919973).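 Note: luminogenic pro-luciferin CYP2C9 substrate turned into luciferin with NADPH regeneration; series mostly up to about 34 µM; % is set by controls: 0 for no effect and ±100 for the full control effect.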 In a few lines: as §2
The target of assay [18] is Cytochrome P450 2C19 (Homo sapiens) (UniProt P33261). As to the kind of experiment: qHTS for inhibitors of CYP2C19 against the NCATS DSHEA and TCM libraries (AID 1919974).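 Note: luminescence from luciferin released by CYP2C19 oxidation of a pro-luciferin substrate; potency is the fitted concentration of half-maximal effect.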 In a few lines:
as §2

Assay [19] can be described thus: KB-3-1 P-gp reporter qHTS against the NCATS DSHEA and TCM libraries (AID 1919975). Note: 0% is about no effect. In a few lines: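 Parental KB-3-1 cells, 500 cells/well, in DMEM with 10% FBS, exposed 72 h at 37 C to compounds in concentration-response. Viability read by CellTiter-Glo luminescence after 30 min at room temperature.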
Assay [20] can be described thus: qHTS Counterscreen for compound interference against the NCATS DSHEA and TCM libraries (AID 1919978).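 Note: compounds preincubated with 1 µM D-luciferin or buffer before detection reagent; % of control where 0% means no effect.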 As to conditions: firefly luciferase detection reagent interference, luminescence. In a few lines: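 Firefly luciferase detection reagent was added after compounds (19.5 nM–39.8 uM final) had been incubated 15 min at room temperature with 1 uM D-luciferin or with 100 mM phosphate buffer alone. Luminescence was read after 30 min at room temperature.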

Assay [21] in a line: Dual reporter qHTS for agonist of Pregnane X Receptor (hPXR) against the NCATS DSHEA and TCM libraries: Fluorescence readout (AID 1920058). Note: 0% is about no effect. In a few lines:
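Measures viability of the PXR reporter HepG2 line by protease-substrate fluorescence (405/540 nm), taken 1 h after CellTiter-Fluor addition. Substances are tested as concentration series over a ~24 h exposure, with rifampicin as agonist control.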

In assay [22] the target is Nuclear receptor subfamily 1 group I member 2 (Homo sapiens) (UniProt O75469). As to the kind of experiment: Dual reporter qHTS for agonist of Pregnane X Receptor (hPXR) against the NCATS DSHEA and TCM libraries: Luminescence readout (AID 1920059). Note: 0% is about no effect. In a few lines:
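Luminescent PXR reporter read (ONE-Glo) after a CellTiter-Fluor viability read, following 24 h, 37C treatment of HepG2 cells stably carrying hPXR-Luc.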

Assay [23] in a line: Dual reporter qHTS for antagonist of Pregnane X Receptor (hPXR) against the NCATS DSHEA and TCM libraries: Fluorescence Readout (AID 1920061). Note: 0% is about no effect. In a few lines: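 Antagonist mode: rifampicin 2 uM final co-added with compounds to hPXR-LucHepG2 cells for 24 h at 37C. Viability by CellTiter-Fluor, Ex/Em 405/540 nm, 1 h; reporter by ONE-Glo luminescence.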
Assay [24] has as its target Nuclear receptor subfamily 1 group I member 2 (Rattus norvegicus) (UniProt Q9R1A7). As to the kind of experiment: qHTS assay for small molecule activators of the rat pregnane X receptor (rPXR) signaling pathway (AID 651751; call rule not given here; note: 0% is about no effect). As to conditions: rPXR reporter cells, luciferase (One-Glo), 24 h.

The structures appear in SMILES notation. Values without a mark were called inactive. Records with an inconclusive call do not appear. Calls of active or inactive are those of the source. Unless noted, calls come from the whole dose curve; as a rule, active = well fitted curve in the direction sought with a large enough effect; inconclusive = small, poorly fitted or top-dose-only effect, or another doubt; inactive = no such curve, though single readings can be large; an effect the other way counts as inactive or inconclusive.

Sequence of Nuclear receptor subfamily 1 group I member 2 (Rattus norvegicus) (Q9R1A7 whole entry, looked up): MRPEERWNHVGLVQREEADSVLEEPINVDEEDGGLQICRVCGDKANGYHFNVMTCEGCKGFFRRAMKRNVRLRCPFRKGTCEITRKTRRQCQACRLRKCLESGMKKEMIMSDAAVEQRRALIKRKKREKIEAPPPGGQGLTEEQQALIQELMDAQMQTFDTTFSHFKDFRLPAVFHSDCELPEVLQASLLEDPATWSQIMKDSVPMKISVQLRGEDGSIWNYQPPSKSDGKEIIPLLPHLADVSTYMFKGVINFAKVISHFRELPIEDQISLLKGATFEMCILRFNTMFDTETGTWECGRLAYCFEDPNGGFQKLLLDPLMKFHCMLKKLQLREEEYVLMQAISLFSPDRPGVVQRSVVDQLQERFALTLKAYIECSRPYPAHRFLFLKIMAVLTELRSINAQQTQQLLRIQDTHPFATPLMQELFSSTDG
Sequence of Nuclear receptor subfamily 1 group I member 2 (Homo sapiens) (O75469 whole entry, looked up): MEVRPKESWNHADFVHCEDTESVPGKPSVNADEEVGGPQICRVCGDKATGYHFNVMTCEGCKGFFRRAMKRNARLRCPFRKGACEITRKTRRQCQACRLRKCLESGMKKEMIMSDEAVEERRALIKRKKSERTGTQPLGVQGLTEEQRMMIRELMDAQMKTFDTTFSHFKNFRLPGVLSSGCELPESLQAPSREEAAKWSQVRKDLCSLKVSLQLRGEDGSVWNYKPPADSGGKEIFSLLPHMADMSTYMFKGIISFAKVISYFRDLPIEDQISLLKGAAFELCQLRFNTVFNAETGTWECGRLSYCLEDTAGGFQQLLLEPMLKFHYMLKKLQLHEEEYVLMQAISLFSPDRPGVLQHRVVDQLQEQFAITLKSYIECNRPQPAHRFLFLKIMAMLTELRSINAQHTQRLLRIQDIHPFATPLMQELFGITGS
Sequence of Nuclear receptor ROR-gamma (Homo sapiens) (P51449 whole entry, looked up): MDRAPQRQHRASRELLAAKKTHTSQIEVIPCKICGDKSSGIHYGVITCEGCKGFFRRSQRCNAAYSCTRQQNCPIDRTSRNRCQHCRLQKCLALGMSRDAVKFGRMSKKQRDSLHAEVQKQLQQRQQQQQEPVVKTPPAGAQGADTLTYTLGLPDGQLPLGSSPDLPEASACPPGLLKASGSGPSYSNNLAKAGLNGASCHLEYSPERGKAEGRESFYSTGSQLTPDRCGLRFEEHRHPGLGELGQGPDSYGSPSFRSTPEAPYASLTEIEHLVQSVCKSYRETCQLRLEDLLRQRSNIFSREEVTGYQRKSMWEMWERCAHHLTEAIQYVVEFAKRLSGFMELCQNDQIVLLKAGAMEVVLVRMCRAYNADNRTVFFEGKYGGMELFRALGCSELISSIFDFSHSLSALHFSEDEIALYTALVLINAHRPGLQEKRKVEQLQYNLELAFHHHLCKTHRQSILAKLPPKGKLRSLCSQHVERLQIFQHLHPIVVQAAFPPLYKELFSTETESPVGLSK
Sequence of Peroxisome proliferator-activated receptor alpha (Homo sapiens) (Q07869 whole entry, looked up): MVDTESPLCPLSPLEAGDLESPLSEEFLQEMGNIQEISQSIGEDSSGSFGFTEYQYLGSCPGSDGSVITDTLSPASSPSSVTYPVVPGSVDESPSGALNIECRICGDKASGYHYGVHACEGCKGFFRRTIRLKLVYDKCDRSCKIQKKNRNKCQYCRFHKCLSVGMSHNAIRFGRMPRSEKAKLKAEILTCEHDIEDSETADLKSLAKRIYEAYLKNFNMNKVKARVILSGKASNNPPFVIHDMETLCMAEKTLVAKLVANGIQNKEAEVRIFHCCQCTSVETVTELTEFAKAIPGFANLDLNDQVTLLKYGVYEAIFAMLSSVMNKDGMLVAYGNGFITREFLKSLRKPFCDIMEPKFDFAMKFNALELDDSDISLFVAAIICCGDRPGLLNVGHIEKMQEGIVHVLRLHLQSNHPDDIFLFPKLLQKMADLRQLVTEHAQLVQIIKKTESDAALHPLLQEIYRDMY
Sequence of Cytochrome P450 2C9 (Homo sapiens) (P11712 whole entry, looked up): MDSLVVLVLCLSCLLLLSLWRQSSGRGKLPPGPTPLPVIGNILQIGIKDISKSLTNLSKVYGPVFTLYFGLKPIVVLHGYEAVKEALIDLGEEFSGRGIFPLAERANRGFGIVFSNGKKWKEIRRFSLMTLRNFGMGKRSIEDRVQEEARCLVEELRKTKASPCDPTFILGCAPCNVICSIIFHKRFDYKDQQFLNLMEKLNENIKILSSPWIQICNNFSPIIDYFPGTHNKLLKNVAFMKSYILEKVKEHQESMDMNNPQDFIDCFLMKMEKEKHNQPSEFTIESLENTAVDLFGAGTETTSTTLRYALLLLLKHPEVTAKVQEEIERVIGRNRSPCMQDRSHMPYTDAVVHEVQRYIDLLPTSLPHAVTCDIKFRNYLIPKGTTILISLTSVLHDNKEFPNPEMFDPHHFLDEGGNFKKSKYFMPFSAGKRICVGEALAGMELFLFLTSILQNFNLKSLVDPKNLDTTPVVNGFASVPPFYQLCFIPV
Sequence of Cytochrome P450 3A4 (Homo sapiens) (P08684 whole entry, looked up): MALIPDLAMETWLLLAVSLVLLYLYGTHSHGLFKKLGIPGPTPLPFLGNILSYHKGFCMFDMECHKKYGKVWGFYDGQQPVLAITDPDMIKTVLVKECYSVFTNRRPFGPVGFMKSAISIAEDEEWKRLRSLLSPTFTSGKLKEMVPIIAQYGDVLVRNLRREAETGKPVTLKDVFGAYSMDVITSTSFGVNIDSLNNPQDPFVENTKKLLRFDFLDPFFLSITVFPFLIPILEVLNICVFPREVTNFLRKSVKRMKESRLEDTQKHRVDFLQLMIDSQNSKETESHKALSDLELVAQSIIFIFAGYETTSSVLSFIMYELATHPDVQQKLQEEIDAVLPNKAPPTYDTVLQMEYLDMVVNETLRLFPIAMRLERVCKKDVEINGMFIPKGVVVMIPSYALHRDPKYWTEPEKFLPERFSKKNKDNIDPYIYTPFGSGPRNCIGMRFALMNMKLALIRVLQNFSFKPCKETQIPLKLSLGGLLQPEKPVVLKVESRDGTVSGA
Sequence of Tumor necrosis factor (Homo sapiens) (P01375 whole entry, looked up): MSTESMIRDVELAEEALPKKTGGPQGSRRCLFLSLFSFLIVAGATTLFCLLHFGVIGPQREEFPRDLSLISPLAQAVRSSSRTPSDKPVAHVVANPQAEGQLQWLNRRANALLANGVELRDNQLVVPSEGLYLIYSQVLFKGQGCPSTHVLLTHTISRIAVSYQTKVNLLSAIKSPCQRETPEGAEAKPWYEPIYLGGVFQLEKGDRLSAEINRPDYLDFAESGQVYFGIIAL
Sequence of Nuclear receptor subfamily 1 group I member 3 (Homo sapiens) (Q14994 whole entry, looked up): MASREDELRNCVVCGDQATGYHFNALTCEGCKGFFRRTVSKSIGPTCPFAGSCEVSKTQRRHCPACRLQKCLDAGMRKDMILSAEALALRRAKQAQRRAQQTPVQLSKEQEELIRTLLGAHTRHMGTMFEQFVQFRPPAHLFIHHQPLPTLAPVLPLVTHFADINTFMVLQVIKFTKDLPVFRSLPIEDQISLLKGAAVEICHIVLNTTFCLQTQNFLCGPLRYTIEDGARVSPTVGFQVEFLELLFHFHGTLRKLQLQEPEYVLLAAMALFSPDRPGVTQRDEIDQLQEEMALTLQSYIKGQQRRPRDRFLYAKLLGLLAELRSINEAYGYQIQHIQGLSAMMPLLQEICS
Sequence of Cytochrome P450 2D6 (Homo sapiens) (P10635 whole entry, looked up): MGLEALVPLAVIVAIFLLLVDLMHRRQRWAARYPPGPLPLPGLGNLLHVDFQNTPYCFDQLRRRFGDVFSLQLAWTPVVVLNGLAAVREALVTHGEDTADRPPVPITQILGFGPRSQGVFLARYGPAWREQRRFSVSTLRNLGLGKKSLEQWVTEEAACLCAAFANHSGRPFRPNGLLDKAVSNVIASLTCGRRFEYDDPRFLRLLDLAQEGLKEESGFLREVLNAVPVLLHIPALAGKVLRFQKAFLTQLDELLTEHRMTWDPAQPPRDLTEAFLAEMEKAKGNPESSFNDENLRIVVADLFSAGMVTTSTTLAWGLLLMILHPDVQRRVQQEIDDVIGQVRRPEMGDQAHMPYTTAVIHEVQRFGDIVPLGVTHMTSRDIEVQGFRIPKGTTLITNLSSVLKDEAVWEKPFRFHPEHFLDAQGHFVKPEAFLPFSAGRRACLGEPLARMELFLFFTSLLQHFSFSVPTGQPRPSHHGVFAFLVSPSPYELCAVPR
Sequence of Cytochrome P450 2C19 (Homo sapiens) (P33261 whole entry, looked up): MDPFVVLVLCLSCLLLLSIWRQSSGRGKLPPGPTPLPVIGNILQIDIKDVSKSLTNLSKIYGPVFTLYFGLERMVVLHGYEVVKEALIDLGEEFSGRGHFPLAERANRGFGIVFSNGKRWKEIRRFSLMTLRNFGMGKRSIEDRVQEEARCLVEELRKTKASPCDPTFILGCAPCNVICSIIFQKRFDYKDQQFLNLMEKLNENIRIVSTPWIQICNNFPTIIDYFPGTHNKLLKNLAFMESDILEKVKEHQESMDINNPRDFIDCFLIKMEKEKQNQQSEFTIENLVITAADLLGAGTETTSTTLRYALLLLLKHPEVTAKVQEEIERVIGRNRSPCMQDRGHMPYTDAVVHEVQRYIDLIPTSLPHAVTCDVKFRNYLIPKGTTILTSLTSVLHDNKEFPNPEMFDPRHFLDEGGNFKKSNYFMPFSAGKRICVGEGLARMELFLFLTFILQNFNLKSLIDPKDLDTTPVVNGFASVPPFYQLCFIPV

Consider `COC1=CC(=O)OC(CCc2ccccc2)C1` (centres undefined), for which the Potency entry in [1], in assay [5], in assay [7], in [10], in assay [11] and in [15] was “inactive” throughout. Besides, the Potency result in [16], in assay [17] and in assay [22] was “inactive” each time. The result in assay [2], in assay [6], in [12], in [13], in [14] and in assay [19] was inactive. For the same molecule, the molecule was called inactive in assay [21] and in [23]. For the same molecule, the activation in [3] is 1.87%. For the same molecule, the max response in assay [4] is -9.22%; in assay [8], -8.18%; in assay [9], -7.7%; in [20], 2.83%; in assay [24] it was 3.74%. Further, the Potency in assay [18] is 14.1 µM (active).
